Growth data for nine compounds are collected here from PubChem BioAssay (NCI).

Assay in all cases: NCI-60 one-dose screen, 48 h (100 = growth as untreated, 0 = no growth, -100 = all killed)
What all share (conditions): 10 µM unless noted

The subject of test [1] is SK-MEL-2 melanoma.
For test [2], the system named is EKVX NSCLC.
Test [3] concerns SN12C renal.
Test [4] relates to UO-31 renal.
The test system of test [5] is TK-10 renal.
Test [6] relates to ACHN renal.
The test system of test [7] is CAKI-1 renal.
In test [8] the test system is A498 renal.
In test [9] the test system is CCRF-CEM leukemia.
In test [10] the test system is MOLT-4 leukemia.
Test [11] concerns SR leukemia.
Test [12] concerns RPMI-8226 leukemia.
The test system of test [13] is OVCAR-8 ovarian.
The test system of test [14] is OVCAR-5 ovarian.
Test [15] concerns OVCAR-4 ovarian.
The subject of test [16] is SK-OV-3 ovarian.
The test system of test [17] is OVCAR-3 ovarian.
Test [18] deals with HS 578T breast.
Test [19] relates to NCI/ADR-RES ovarian.
In test [20] the test system is IGROV1 ovarian.

Molecules are shown by their SMILES. The panel holds about 83,000 compounds, 20% with a hit somewhere; the sample as a whole holds those more often.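 Compound tested at a single concentration for 48 hours in 96-well plates; a percent growth value below 10 was scored as active.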 A number with no mark means an inactive call. Active and inactive are the calls of the source.

As for `COc1ccc(C(=O)COc2cccc(/C=C3\CSc4ccc(Cl)cc4C3=O)c2)cc1`, the growth in test [1] was 46.9%; in test [2], 77.9%; in [3], 90.2%; in test [4] it was 13.1%; in test [5], 118%; in test [6] it was 90.3%. The growth was 69.6% in test [7]; 94.4% in test [8]; -21.3% (active) in [9]; 7.34% (active) in test [10]; 20% in test [11]; -13.7% (active) in test [12]. The growth in test [13] was 78.4%; in [14], 93.5%; in test [15], 64.6%; in [16] it was 94.6%; in test [17], 88%; in [18], 91%. Further, the growth in test [19] was 84.3%.

For `CCOC1Oc2ccccc2C(=O)/C1=N/c1nccs1` (configuration not stated), the growth in test [1] is 73.9%; in [2], 89.3%; in [3] it was 76.4%; in test [4], 89.4%; in test [5], 98.8%; in test [6] it was 84.9%. For the same compound, the growth in test [7] was 77.3%; in test [8], 115%; in test [9] it was 82.4%; in test [10], 79.8%; in test [11], 57.1%; in test [12], 36.3%. In addition, the growth in test [13] is 114%; in test [14], 99.1%; in test [15], 94.5%; in [16], 97.7%; in test [17], 64.7%; in test [18], 90.3%. Besides, in [19], the growth was 87.9%.

With `CC1Cc2ccccc2N1C(=O)c1ccc(C(=O)c2ccccc2)cc1` (configuration not stated), the growth in test [1] is 19%; in test [2], 88.3%; in test [3], 81.9%; in test [4] it was 49.8%; in test [5], 84.1%; in test [6], 89.7%. The growth in [7] was 77.8%; in test [8], 95.5%; in [9] it was 94.3%; in [10] it was 91.5%; in [11] it was 97.6%; in test [12] it was 74.3%. In addition, the growth in test [13] is 88.4%; in test [14], 143%; in test [15], 71.2%; in test [16], 102%; in [17] it was 78.9%; in [18], 96.3%. In addition, the growth in [19] is 61.7%.

As for `O=C(Nc1ccccc1OC(=O)c1ccccc1)c1ccccc1`, the growth in [1] is 83.1%; in test [2] it was 110%; in test [3] it was 69.6%; in test [4], 77.4%; in test [5], 101%; in test [6] it was 98.9%. Moreover, the growth in test [7] is 91.5%; in test [8] it was 81.4%; in [9], 27.1%; in test [10], 26.2%; in [11], 58.8%; in test [12] it was 91.7%. Further, the growth is 92.6% in test [13]; 93.1% in test [14]; 89.2% in test [16]; 90.6% in test [20]; 101% in [18]; 87.8% in test [19].

As to `O=C(O)CCNS(=O)(=O)c1ccc(-c2ccccc2)cc1`, the growth in test [1] is 0.624% (active); in [2], 91.6%; in [3], 95%; in test [4], 92.8%; in [5], 136%; in test [6], 97.9%. Also, the growth in [7] is 104%; in test [8], 115%; in [9], 111%; in test [10] it was 118%; in test [11], 88.9%; in test [12], 69%. For the same compound, the growth is 97.7% in [13]; 107% in [14]; 101% in test [15]; 107% in test [16]; 114% in test [17]; 9.34% (active) in [18]. Moreover, the growth in test [19] is 108%.

Regarding `O=C(NC1CCS(=O)(=O)C1)c1ccc(C(=O)c2ccccc2)cc1` (configuration not stated), the growth in test [1] was 7.36% (active); in [2], 96.3%; in test [3], 105%; in [4], 76.5%; in [5], 137%; in test [6] it was 98.1%. Also, the growth in [7] is 98.2%; in [8], 110%; in [9] it was 127%; in [10], 109%; in test [11] it was 133%; in test [12], 72.8%. For the same compound, the growth in test [13] is 70%; in [14], 102%; in test [15] it was 98.1%; in test [16], 113%; in test [17], 121%; in test [18] it was 34.5%. The growth in test [19] was 117%.

Consider `Cc1ccc(-c2cc(-c3ccccc3)n(-c3ccccc3)n2)cc1`, for which the growth in [1] is 74.6%; in test [2], 98.6%; in test [3], 107%; in test [4] it was 79.1%; in [5], 99.4%; in [6] it was 95.3%. In addition, the growth was 94.5% in test [7]; 92.1% in [8]; 84.9% in test [9]; 81.5% in test [10]; 72.3% in test [11]; 83.8% in test [12]. Further, the growth was 105% in [13]; 95.8% in [14]; 85.3% in [15]; 105% in [16]; 103% in [17]; 101% in test [19].

In the case of `Nc1ccc2c(c1)C(=O)c1cc(Cl)c(Cl)cc1-2`, the growth in test [1] was 95.8%; in [2] it was 74.1%; in [3] it was 90.8%; in test [4], 49.9%; in test [5], 113%; in test [6] it was 92.1%. The growth in [7] is 70.4%; in test [8], 76.5%; in test [9], 82.8%; in test [10], 77.1%; in [11], 82%; in [13] it was 92.3%. Also, the growth in test [14] is 95.9%; in test [15], 89.9%; in test [16], 97.9%; in test [18] it was 105%; in test [19], 97.3%.

For the compound `Cc1cccc2nnc(-c3ccccc3)n12`, the growth is 99.1% in [1]; 103% in test [2]; 93.7% in [3]; 85.1% in test [4]; 98.1% in test [5]; 105% in test [6]. In addition, the growth in test [7] was 105%; in [8], 96%; in [9] it was 99.3%; in test [10], 93.2%; in test [11], 93%; in test [13], 109%. The growth was 107% in test [14]; 104% in test [15]; 121% in [16]; 115% in [20]; 129% in test [17]; 146% in [18]. Moreover, the growth in test [19] was 107%.
